Test results: PubChem BioAssay (NCI)
About 83,000 compounds went through this panel and 20% of them were active in at least one assay; those are over-represented in the sample as a whole.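 Cell lines were cultured in 96-well plates, exposed to a single compound concentration, and assessed for percent growth 48 hours later.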 Unmarked numbers belong to inactive results. Activity calls are given as the source filed them. The calls were made as follows: active = growth percent below 10; inactive = the rest.

Assays:
Experiment in all cases: NCI-60 one-dose screen, 48 h (100 = growth as untreated, 0 = no growth, -100 = all killed)
Conditions in all cases: 10 µM
NCI-H23 lung = tested on: NCI-H23 lung
NCI-H226 lung = tested on: NCI-H226 lung
NCI-H460 lung = tested on: NCI-H460 lung
HOP-92 NSCLC = tested on: HOP-92 NSCLC
NCI-H522 lung = tested on: NCI-H522 lung
A549/ATCC NSCLC = tested on: A549/ATCC NSCLC
786-0 renal = tested on: 786-0 renal
COLO 205 colon = tested on: COLO 205 colon
DU-145 prostate = tested on: DU-145 prostate
K-562 leukemia = tested on: K-562 leukemia
MALME-3M melanoma = tested on: MALME-3M melanoma
MDA-MB-231 breast = tested on: MDA-MB-231 breast
RXF 393 renal = tested on: RXF 393 renal
SF-268 CNS = tested on: SF-268 CNS
SF-295 CNS = tested on: SF-295 CNS
SF-539 CNS = tested on: SF-539 CNS
M14 melanoma = tested on: M14 melanoma
UACC-257 melanoma = tested on: UACC-257 melanoma

CC(=O)N[C@H](C(=O)N[C@@H](CCCNC(=N)N)C(=O)N[C@@H](CCCCN)C(=O)N[C@@H](CCCNC(=N)N)C(=O)N[C@]1(C)CCC/C=C\CCC[C@@](C)(C(=O)N[C@@H](CC(C)C)C(=O)N[C@@H](CC(C)C)C(=O)N[C@@H](CCC(N)=O)C(=O)N[C@@H](CCC(=O)O)C(=O)N[C@@H](CCCNC(=N)N)C(=O)N[C@@H](CCC(=O)O)C(=O)N[C@@H](CC(C)C)C(=O)N[C@H](C(=O)N[C@@H](CCC(=O)O)C(N)=O)C(C)C)NC(=O)[C@H](CCCNC(=N)N)NC(=O)[C@H](CC(C)C)NC1=O)C(C)C
growth (NCI-H23 lung): 106%
growth (NCI-H226 lung): 102%
growth (NCI-H460 lung): 105%
growth (HOP-92 NSCLC): 115%
growth (NCI-H522 lung): 96.8%
growth (A549/ATCC NSCLC): 94.7%
growth (786-0 renal): 98.1%
growth (COLO 205 colon): 102%
growth (DU-145 prostate): 99.7%
growth (K-562 leukemia): 104%
growth (MALME-3M melanoma): 137%
growth (MDA-MB-231 breast): 108%
growth (RXF 393 renal): 119%
growth (SF-268 CNS): 101%
growth (SF-295 CNS): 106%
growth (SF-539 CNS): 102%
growth (M14 melanoma): 107%

CNC(=O)c1cc(Oc2ccc3c(c2)sc2nc(-c4ccc(N)cc4)cn23)ccn1
growth (NCI-H23 lung): 35%
growth (NCI-H226 lung): 61.8%
growth (NCI-H460 lung): 10.1%
growth (HOP-92 NSCLC): 58.4%
growth (NCI-H522 lung): -22.6% (active)
growth (A549/ATCC NSCLC): 24.5%
growth (786-0 renal): 19.4%
growth (COLO 205 colon): -11.1% (active)
growth (DU-145 prostate): 7.79% (active)
growth (K-562 leukemia): 12%
growth (MALME-3M melanoma): 66.8%
growth (MDA-MB-231 breast): 22.2%
growth (RXF 393 renal): 43.8%
growth (SF-268 CNS): 41.9%
growth (SF-295 CNS): 18%
growth (SF-539 CNS): 6.43% (active)
growth (M14 melanoma): 15.5%

CCc1cc(Cl)c(OC)c(C(=O)NCC2CCCN2CC)c1O (stereo not given)
growth (NCI-H23 lung): 85.5%
growth (NCI-H226 lung): 94.7%
growth (NCI-H460 lung): 104%
growth (HOP-92 NSCLC): 65.8%
growth (A549/ATCC NSCLC): 95.6%
growth (786-0 renal): 97.8%
growth (COLO 205 colon): 103%
growth (DU-145 prostate): 102%
growth (MALME-3M melanoma): 108%
growth (MDA-MB-231 breast): 50.6%
growth (RXF 393 renal): 73%
growth (SF-268 CNS): 98.2%
growth (SF-295 CNS): 85%
growth (SF-539 CNS): 103%
growth (UACC-257 melanoma): 87.7%
growth (M14 melanoma): 103%

C#CC(C)(O)[C@@H]1C[C@H](CC(=O)O)C1(C)C (stereo not given in full)
growth (NCI-H23 lung): 98%
growth (NCI-H226 lung): 111%
growth (NCI-H460 lung): 116%
growth (HOP-92 NSCLC): 114%
growth (A549/ATCC NSCLC): 113%
growth (786-0 renal): 110%
growth (COLO 205 colon): 122%
growth (DU-145 prostate): 112%
growth (K-562 leukemia): 118%
growth (MDA-MB-231 breast): 113%
growth (RXF 393 renal): 134%
growth (SF-268 CNS): 105%
growth (SF-295 CNS): 103%
growth (SF-539 CNS): 99.7%
growth (UACC-257 melanoma): 105%
growth (M14 melanoma): 105%

C[C@]12CCC3c4ccc(O)cc4C[C@@H](CCCCCCCCCS(=O)CCCC(F)(F)C(F)(F)F)C3C1CC[C@@H]2O (stereo not given in full)
growth (NCI-H23 lung): 84.8%
growth (NCI-H226 lung): 94.2%
growth (NCI-H460 lung): 67.7%
growth (HOP-92 NSCLC): 78%
growth (A549/ATCC NSCLC): 67.9%
growth (786-0 renal): 96.1%
growth (COLO 205 colon): 93.7%
growth (DU-145 prostate): 103%
growth (MALME-3M melanoma): 103%
growth (MDA-MB-231 breast): 79.5%
growth (RXF 393 renal): 87.5%
growth (SF-268 CNS): 97.1%
growth (SF-295 CNS): 42.8%
growth (SF-539 CNS): 86.4%
growth (UACC-257 melanoma): 91.5%
growth (M14 melanoma): 100%

C[C@@H](O)[C@H]1C(=O)N2C(C(=O)O)=C(SCCN=CN)C[C@H]12
growth (NCI-H23 lung): -1.59% (active)
growth (NCI-H226 lung): -34.7% (active)
growth (NCI-H460 lung): 1.59% (active)
growth (HOP-92 NSCLC): -8.43% (active)
growth (A549/ATCC NSCLC): -14.9% (active)
growth (786-0 renal): 8.8% (active)
growth (COLO 205 colon): -25.8% (active)
growth (DU-145 prostate): -7.37% (active)
growth (MALME-3M melanoma): -60.1% (active)
growth (MDA-MB-231 breast): 9.83% (active)
growth (RXF 393 renal): 1.5% (active)
growth (SF-268 CNS): -4.56% (active)
growth (SF-295 CNS): -5.26% (active)
growth (SF-539 CNS): 3.65% (active)
growth (UACC-257 melanoma): -31% (active)
growth (M14 melanoma): -44.7% (active)

O=C1/C=C/[C@@H](O)[C@@H]2C[C@@H](O)C[C@H]2/C=C/CCC[C@H](C(F)(F)F)O1
growth (NCI-H23 lung): -30.8% (active)
growth (NCI-H226 lung): -46.7% (active)
growth (NCI-H460 lung): 59.2%
growth (HOP-92 NSCLC): -2.27% (active)
growth (NCI-H522 lung): -27.6% (active)
growth (A549/ATCC NSCLC): 33.4%
growth (786-0 renal): -11.6% (active)
growth (DU-145 prostate): 28.2%
growth (K-562 leukemia): 20.7%
growth (MALME-3M melanoma): -10.9% (active)
growth (MDA-MB-231 breast): -31.8% (active)
growth (RXF 393 renal): -28.8% (active)
growth (SF-268 CNS): 17.9%
growth (SF-295 CNS): 78%
growth (SF-539 CNS): 21.4%
growth (UACC-257 melanoma): 6% (active)
growth (M14 melanoma): 13.4%

Cc1cc(NC(=O)c2ccc(C)c(Nc3nccc(-c4cccnc4)n3)c2)cc(-n2cnc(C)c2)c1
growth (NCI-H23 lung): 67.6%
growth (NCI-H226 lung): -17.6% (active)
growth (NCI-H460 lung): 2.48% (active)
growth (HOP-92 NSCLC): 25.3%
growth (NCI-H522 lung): 59.3%
growth (A549/ATCC NSCLC): 47.1%
growth (786-0 renal): -30% (active)
growth (COLO 205 colon): 4.18% (active)
growth (DU-145 prostate): 32.3%
growth (K-562 leukemia): -36.2% (active)
growth (MDA-MB-231 breast): 18.5%
growth (RXF 393 renal): -3.26% (active)
growth (SF-268 CNS): 73.3%
growth (SF-295 CNS): -13.4% (active)
growth (SF-539 CNS): 21.1%
growth (UACC-257 melanoma): 87%
growth (M14 melanoma): 30.9%

N#CC1=CC2CN(Cc3ccccc3)C1C1C(=O)N(c3ccccc3)C(=O)C21 (stereo not given)
growth (NCI-H23 lung): 88%
growth (NCI-H226 lung): 97.7%
growth (NCI-H460 lung): 101%
growth (HOP-92 NSCLC): 108%
growth (NCI-H522 lung): 106%
growth (A549/ATCC NSCLC): 95.5%
growth (786-0 renal): 102%
growth (COLO 205 colon): 98.2%
growth (DU-145 prostate): 105%
growth (K-562 leukemia): 92.4%
growth (MALME-3M melanoma): 111%
growth (MDA-MB-231 breast): 106%
growth (RXF 393 renal): 103%
growth (SF-268 CNS): 107%
growth (SF-295 CNS): 98.7%
growth (SF-539 CNS): 98.5%
growth (UACC-257 melanoma): 97.5%
growth (M14 melanoma): 86.4%
